Screen size: about 69,000 compounds; about 8,600 (12%) showed an effect of 50% or more. This is one part of a sample in which strong results are shown more often than they occur.

In the experiment the test system is Plasmodium berghei. In words: Screen against P. berghei liver stage (PbLuc), transformed with Luciferase, at 10uM. The settings on record: tested at 10 uM. The format is functional, HepG2.
As for `O=C(c1ccc(C2CCCO2)s1)N1CCOCC1` (stereo unspecified), the INHIBITION is -48.4%. In the case of `CCn1nc(C)cc1S(=O)(=O)N1CCC2(CCCN(C(C)C)C2=O)C1` (stereo unspecified), the INHIBITION was determined as 58.6%. With `CCn1cnnc1C1CCN(C(=O)COc2ccccc2)CC1`, the INHIBITION is 53%. Under `O=C1N(CC2CCCC2)CCC12CCN(c1ncc(F)cn1)CC2` stands 8.74%; under `COc1ccc(-c2nc(CN3CC(n4cccn4)C3)no2)cc1`, 25.8%. As for `CN(C)Cc1cc(C2CCCCN2S(=O)(=O)c2cccc(Cl)c2)nn1C` (stereo unspecified), the INHIBITION is 37.8%. Regarding `c1ccc(Cc2nnc(CN3CCOC(Cn4cccn4)C3)o2)cc1` (stereo unspecified), the INHIBITION is 19.4%. Under `Cc1noc(C)c1C[S+]([O-])Cc1cn2cccc(C)c2n1` (stereo unspecified) stands -41.7%; under `CCc1nc(C2CCCN(C(=O)c3ccccc3O)C2)no1` (stereo unspecified), 37.9%; under `Cc1ccc(-n2cc(C(=O)NCc3nnc4n3CCCCC4)nn2)cc1`, -21.2%. Under `Cn1cc(CC2CCN(C(=O)NCc3csc(C4CC4)n3)C2)cn1` (stereo unspecified) stands 11.8%; under `Cc1cc(C(F)(F)F)nc(CNC(=O)CCCN2CCCCC2)n1`, 48%; under `CN(C)[C@@H]1CN(Cc2ccccn2)C[C@H]1c1cn(C)c2ccccc12`, 13.55%. Under `COCC(O)CN1CCC(NC(=O)c2ccccc2Cl)CC1` (stereo unspecified) stands 19.6%; under `CN(C)CCOCc1cncc2c1CCN(C(=O)c1cscn1)C2`, 49.4%; under `COCCCN1Cc2cccc(NC(=O)C(C)(C)C)c2C1`, -21.1%.

`Cc1nc(-c2ccc(S(=O)(=O)N3CCSCC3)cc2)co1`: the INHIBITION is on record as 49.4%.

Turning to `COc1cccc(CN(C)C(=O)CN2CCN(c3nccn3C)CC2)c1`, the INHIBITION was determined as -20.6%. The result for `Cc1cccc(-c2nnn3c2COC(CNC(=O)N2CCCC2)C3)c1` (stereo unspecified) reads 62.9%; that for `CCc1cc(N2CCC(NCCc3ccc(C)o3)CC2)nc(C)n1`, 21.3%.

Regarding `Cc1ccc(NC(=O)C2CSCN2C(=O)c2cnccn2)cc1C` (stereo unspecified), the INHIBITION is recorded as 23.25%. Under `CC(C)NC(=O)N1CC[C@@H]2[C@@H]1CC(=O)N2Cc1cccnc1` stands 6.27%. The result for `O=C1[C@@H]2CN(c3ncc(Cl)cc3F)C[C@]2(C(=O)O)CN1CC1CC1` reads -5.19%; that for `CN1CCCC1c1cccc(Cc2ccccc2F)n1` (stereo unspecified), 76.2%. The result for `CCc1cc(CN(C)C(=O)c2cnon2)on1` reads -40.6%.

Regarding `COc1ccc(-c2ccnc3nc(N4CCCCC4)[nH]c(=O)c23)cc1`, the INHIBITION was 30.8%. Under `CCO[C@@H]1CC[C@H]2[C@H]1OCCN2CC1CCC1` stands 54.7%; under `CN(C)C(=O)c1cccn1-c1ccc2c(c1)OCCO2`, 9.16%. With `CC(C)NC(=O)[C@@H]1CN(Cc2ccc3c(c2)OCO3)C[C@H]2OCC[C@H]21`, the INHIBITION is on record as 26.5%. The result for `Cc1cc(C(=O)NC(C)CC(=O)c2cccs2)n(C)n1` (stereo unspecified) reads -18.8%; that for `CCc1cc(C(=O)N2CC[C@@H](c3ccc4c(c3)OCO4)[C@H](O)C2)ccn1`, 26.5%; that for `COc1ncc(C(=O)NCc2ccccc2)cn1`, 64.2%. The result for `Cc1ccccc1N1CCN(c2cc(N(C)C)ncn2)C(C)C1` (stereo unspecified) reads 67.4%; that for `COCCN1CCCN(C(=O)NC(C)Cn2cccn2)CC1` (stereo unspecified), 42.6%; that for `Cc1cccc2sc(NC(=O)CN3CCC(C)CC3)nc12`, 14.1%. `COCC(=O)N1CCC(Nc2ccnc3ccc(Cl)cc23)CC1`: the INHIBITION was -56.3%. Under `Cc1nc(CC(=O)N2CCN(CCOc3ccccc3)CC2)cs1` stands 21.8%; under `CNC(=O)CCc1cc(C)nc(C2CCN(c3ccccc3)CC2)c1`, 20.24%; under `COc1cc(CN2C[C@@H]3CNC(=O)[C@H](C)[C@@H]3C2)cc(OC)c1`, -24.5%. The result for `Cc1noc([C@@H]2C[C@H]3OCC[C@H]3N(Cc3cc(C)c(C)o3)C2)n1` reads 57.9%; that for `Cc1csc(C(=O)N2CCC(S(C)(=O)=O)C2)c1` (stereo unspecified), 12.3%; that for `O=C(c1nsc(Cl)c1Cl)N1CCc2nc3sccc3c(=O)n2CC1`, -14.1%. Under `Cc1nc2c(c(NC3CC3)n1)CCN(C(=O)C(C)(C)O)CC2` stands 20.5%; under `Cc1ccc(CNC(=O)N2CCc3ccccc3C2CO)s1` (stereo unspecified), 28.7%; under `CC1CCc2nc(NC(=O)CN(C)C(=O)c3ccco3)sc2C1` (stereo unspecified), 31.4%. Take `O=C(NCc1ccccc1)N1CCC(Oc2ncccc2Br)CC1`: the INHIBITION is reported as 74.4%. Under `O=C(NCC1CC1)c1ccc(NC(=O)c2ccco2)cc1` stands -64.3%. `O=C(c1cccc2cccnc12)N1CC[C@@]2(CCCO2)[C@@H](O)C1`: the INHIBITION came out at 22%. Under `COc1cccc(CC(=O)NCc2cnc(C)nc2C2CCCN2C)c1` (stereo unspecified) stands 36.7%; under `CCc1cnc(N)nc1NCc1ccc(OC)c(OC)c1`, 44%. The result for `CN(Cc1ccsc1)C(=O)Nc1ccc(N2CCCC2)nc1` reads 15.3%; that for `Cc1cccnc1NC(=O)c1ccc(F)c(S(=O)(=O)NC2CC2)c1`, 20.9%. The result for `N#Cc1ccc(NC(=O)C2CSCN2)cc1` (stereo unspecified) reads 39%; that for `COCCN1CCC(NC(=O)Cn2cc(C)c3ccccc32)CC1`, 17.4%.

In the case of `Cc1ccc2cc(C3(O)CCN(C)CC3)ccc2n1`, the INHIBITION is listed as -12.1%. Under `COCCN1CCN(c2cc(OC)ncn2)Cc2ccc(C)nc21` stands 30.3%.
